The record followed here is PubChem BioAssay (EPA / NIEHS).

Calls of active or inactive are those of the source. The calls were made as follows: active = hit-call score of the fitted dose curve at least 0.9, where 1 is the maximum; inactive = score below 0.9.

Read-out in the test: Collagen I, COL1A1 (gene 1277)
Kind of test: BSK_MyoF_CollagenI: BioMAP Diversity Plus: MyoF Assay for Collagen I Biomarker Activity (AID 2284238). As to conditions: primary human lung fibroblasts. How it is done: BSK_MyoF is a cell-based, multiplexed-readout assay that uses lung fibroblasts, […], with measurements taken at 24 hours after chemical dosing in a microplate: 96-well plate.BSK_MyoF_CollagenI is an assay component measured in the BSK_MyoF assay. It measures Collagen I antibody related to regulation of gene expression using ELISA technology.Data from the assay component BSK_MyoF_CollagenI was analyzed at the endpoint, BSK_MyoF_CollagenI, in the positive analysis fitting direction relative to DMSO as the negative control and baseline of activity. Using a type of binding reporter, gain or loss-of-signal activity can be used to understand protein changes. To generalize the intended target to other relatable targets, this assay endpoint is annotated to the 'cell adhesion molecules' intended target family, where the subfamily is 'collagen'.
The levels of cell surface (or secreted, indicated by the prefix "s") biomarker endpoints were measured by ELISA. Overt cytotoxicity to cells in confluent adherent cultures (all systems other than the BT system) was assessed by measuring total protein levels using sulforhodamine B (SRB) staining in parallel cultures at the time of biomarker measurements, indicated as SRB endpoints. For proliferation assays for adherent cell types, individual cell types are cultured at sub-confluence and relative cell numbers quantified by SRB staining at time points optimized for each system (48 h: 3C and CASM3C systems; 72 h: BT and HDF3CGF systems; 96 h: SAg system). SRB was performed by staining cells with 0.1% SRB after fixation with 10% TCA and reading wells at 560 nm.Viability and proliferation of PBMC (T cells) was quantified by Alamar Blue reduction for the SAg and BT systems. For PBMC viability (referred to as PBMC Cytotoxicity within the assay endpoint names), cells were plated (75,000/well in a 96-well plate) and then chemical samples added for 1 h before addition of activators, SEB and TSST-1 (20 ng/mL final concentration each). Cells were incubated for 90 h. Then, Alamar Blue (20 uL/well) (Invitrogen, Cat DAL1100) was added for 6 h, and the plates were read with a fluorescence microplate reader at 546/580 nm (excitation/emission). For PBMC proliferation, cells were plated and activated as above but incubated for only 16 h prior to addition of Alamar Blue. Plates were read after 6 h.
As for `CCCCCCCCCCCCCCCC[N+](C)(C)CC`, the AC50 is 0.64 µM (active).

For `CCOc1nc(F)cc2nc(S(=O)(=O)Nc3c(Cl)cccc3C(=O)OC)nn12`, the outcome was inactive.

In the case of `C=CC(=O)OCC(Br)CBr` (configuration not stated), the AC50 is 20 µM (active).

As to `c1ccc2c(c1)ccc1ncccc12`, the result was inactive.

For `C=CCOc1c(Br)cc(Br)cc1Br`, the AC50 is 20 µM (active).

Take `c1ccc(-c2ccccn2)nc1`: the result was inactive.

As for `CCCCC/C=C\C/C=C\CCCCCCCC(=O)OC`, the AC50 was 27.1 µM (active).

For the compound `CCO[Si](CCCN=C=O)(OCC)OCC`, the outcome was inactive.

For the compound `C/C=C\C/C=C/CCCCCCCCOC(C)=O`, the outcome was inactive.

On to `S=C(NC1CCCCC1)NC1CCCCC1`, for which the result was inactive.

For the compound `CCCCCCCCc1ccc(Nc2ccc(CCCCCCCC)cc2)cc1`, the result was inactive.

In the case of `COc1ccc2nc(N)sc2c1`, the result was inactive.

As for `CCCCC(CC)COC(=O)c1ccccc1O` (configuration not stated), the AC50 was 14.5 µM (active).

In the case of `CC(C)C(=O)C(C)C`, the outcome was inactive.

`CC1OC1C1CCC2(C)OC2C1` (configuration not stated): the outcome was inactive.

As to `O=Nc1ccc(O)cc1`, the outcome was inactive.

`c1ccc2c(c1)ccc1cc3c(ccc4ccccc43)cc12`: the outcome was inactive.

Turning to `O=C(Cl)c1cc(C(=O)Cl)cc(C(=O)Cl)c1`, the AC50 was 30.7 µM (active).

With `O=C(Nc1ccccc1SSc1ccccc1NC(=O)c1ccccc1)c1ccccc1`, the outcome was inactive.

`CCCCNc1ccc(NCCCC)c2c1C(=O)c1ccccc1C2=O`: the result was inactive.

On to `C=CC=CC=CCCCCC`, for which the result was inactive.

As to `C=CCOCC(O)CCl` (configuration not stated), the result was inactive.

With `COCc1c(C(C)C)nc(C(C)C)c(/C=C/[C@@H](O)C[C@@H](O)CC(=O)O)c1-c1ccc(F)cc1`, the AC50 was 9.2 µM (active).

`CC(C)(c1cc(Br)c(OCCO)c(Br)c1)c1cc(Br)c(OCCO)c(Br)c1`: the AC50 was 6.65 µM (active).

As to `O=c1c2ccccc2oc2ccccc12`, the result was inactive.

For `C#CC1(O)CC[C@H]2[C@@H]3CCC4=CCCC[C@@H]4[C@H]3CC[C@@]21C` (some centres not stated), the AC50 was 22.4 µM (active).

On to `N#[N+]c1ccc2c(S(=O)(=O)[O-])cccc2c1O`, for which the result was inactive.
